This passage reports growth results from PubChem BioAssay (NCI).

This is part of a sample that, as a whole, favours compounds with a hit. Of some 83,000 tested, about 20% had one in any assay.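 Note: values are percent growth. 100 is the growth of untreated cells, values between 100 and 0 indicate rising inhibition; between -100 and 0 indicates cell death.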 Values without a mark were called inactive. Activity calls are given as the source filed them. How the source made its calls: active means growth percent below 10; inactive means the rest.

Holding throughout (experiment): NCI-60 one-dose screen, 48 h (100 = growth as untreated, 0 = no growth, -100 = all killed)
Holding throughout (settings): 10 µM unless noted

Assay [1] concerns HCT-15 colon.
Assay [2] has as its system HT29 colon.
Assay [3] deals with SNB-75 CNS.
In assay [4] the test system is SNB-19 CNS.
In assay [5] the test system is U251 CNS.
For assay [6], the system named is PC-3 prostate.
The subject of assay [7] is SK-MEL-5 melanoma.
The test system of assay [8] is UACC-62 melanoma.
Assay [9] concerns LOX IMVI melanoma.
The test system of assay [10] is SK-MEL-28 melanoma.
For assay [11], the system named is SK-MEL-2 melanoma.
The test system of assay [12] is EKVX NSCLC.
Assay [13] deals with SN12C renal.
Assay [14] relates to UO-31 renal.
In assay [15] the test system is TK-10 renal.
Assay [16] deals with ACHN renal.
Assay [17] relates to CAKI-1 renal.
In assay [18] the test system is A498 renal.
Assay [19] has as its system CCRF-CEM leukemia.
The subject of assay [20] is MOLT-4 leukemia.

Take `NS(=O)(=O)c1ccc(Nc2nc(Nc3ccccc3)nc3nnc(SCC(=O)NC4CCCCC4)n23)cc1`: the growth is 104% in [1]; 113% in assay [2]; 115% in assay [3]; 101% in assay [4]; 104% in [5]; 98.5% in assay [6]. The growth is 105% in [7]; 92.3% in assay [8]; 101% in assay [9]; 105% in [10]; 106% in assay [11]; 103% in assay [12]. Further, the growth in assay [13] is 100%; in [14] it was 80.8%; in [15], 104%; in assay [16], 99.1%; in assay [17], 83.7%; in assay [18] it was 97.2%. In addition, the growth in assay [19] and in assay [20] was 101% throughout.

On to `Nc1ncc(-c2ccc(NS(=O)(=O)c3ccc(Cl)c(Cl)c3)cc2)[nH]1`, for which the growth in [1] is 94.6%; in [2], 107%; in assay [3] it was 90.9%; in [4] it was 87.7%; in assay [5] it was 92.3%; in assay [6] it was 76.5%. In addition, the growth in assay [7] is 97.2%; in assay [8] it was 78.2%; in assay [9], 89.5%; in assay [10], 99.3%; in assay [11] it was 105%; in assay [12] it was 86.7%. The growth in assay [13] is 90.9%; in assay [14], 76.3%; in assay [15], 80%; in [16] it was 95.7%; in assay [17], 71.6%; in assay [18], 85.1%. For the same compound, the growth in assay [19] is 55.2%; in [20], 73.9%.

As for `Cc1ccc(C2=NN(C)C(=O)C3(CCCC3)C2)cc1`, the growth is 101% in assay [1]; 106% in [2]; 93.5% in assay [3]; 105% in assay [4]; 103% in assay [5]; 102% in assay [6]. Further, the growth in assay [7] was 101%; in assay [8], 98.5%; in [9] it was 100%; in [10] it was 103%; in [11], 110%; in assay [12], 102%. Further, the growth in assay [13] is 101%; in assay [14], 95.5%; in [15] it was 97.3%; in [16] it was 110%; in [17], 100%; in assay [18], 89.4%. For the same compound, the growth is 111% in assay [19] and 102% in assay [20].

Regarding `CCc1ccc(SC2c3ccc(N(CC)CC)cc3Oc3nc(N)c(C#N)c(N)c32)cc1` (stereo not given), the growth in [1] was -88% (active); in [2] it was -54.6% (active); in assay [3], 12.7%; in [4], -95.1% (active); in assay [5], -71.3% (active); in [6], -74% (active). Also, the growth is -97% (active) in assay [7]; -32.7% (active) in assay [8]; -86.6% (active) in assay [9]; -18.7% (active) in [10]; -48.2% (active) in assay [11]; -54.8% (active) in [12]. Further, the growth in [13] was -32.9% (active); in assay [14], -98.8% (active); in [15], -18% (active); in assay [16] it was -53.7% (active); in assay [17], -46.7% (active); in assay [18], -8.49% (active). The growth in [19] is -23.7% (active); in assay [20], -8.26% (active).

As to `CCCn1cnc2c(c1=N)C(c1ccc(Cl)cc1)c1sc3c(CC)cccc3c1O2` (stereo not given), the growth in assay [1] was 17.6%; in assay [2] it was -5.38% (active); in assay [3], -1.58% (active); in assay [4], 23.1%; in assay [5], 14.3%; in assay [6], 3.88% (active). Also, the growth was 31% in [7]; 12.8% in [8]; 29.3% in [9]; 57.8% in assay [10]; 22.5% in assay [11]; 43% in assay [12]. The growth was 27.8% in [13]; 32.4% in assay [14]; 61.1% in [15]; 35.3% in assay [16]; 32.2% in assay [17]; -8.25% (active) in [18]. The growth in [19] is 0.961% (active); in assay [20], 10%.

On to `O=C(CCn1c[n+](CC(=O)c2ccc(-c3ccccc3)cc2)c2ccccc21)Nc1cccc2cccnc12`, for which the growth in assay [1] is 93.8%; in assay [2], 51.8%; in assay [3], 41%; in assay [4], 41.6%; in assay [5], 42.9%; in assay [6], 30.9%. The growth in [7] was 20.8%; in [8] it was 15.1%; in [9], 57.9%; in assay [10], 38.9%; in assay [11], 65.4%; in assay [12], 61.9%. Moreover, the growth in assay [13] was 53.6%; in assay [14], 82.6%; in [15] it was 97.5%; in assay [16] it was 103%; in [17], 77.7%; in [18] it was 88.7%. In addition, the growth in assay [19] was 36.1%; in [20], 47.9%.

As to `O=C(c1ccc(Cl)cc1)C1[C@H](c2ccc(Cl)cc2)[C@@H](c2ccccc2)NC12C(=O)Nc1ccccc12` (stereo not given in full), the growth was 35.1% in assay [1]; 15.4% in assay [2]; 51.1% in assay [3]; 70.3% in assay [4]; 45.8% in assay [5]; 29.1% in assay [6]. Further, the growth in [7] is 75.1%; in assay [8], 52.8%; in assay [9] it was 42.4%; in assay [10], 81.2%; in assay [11], 72.5%; in [12], 58.6%. For the same compound, the growth was 16.6% in [13]; 43.8% in assay [14]; 78.8% in assay [15]; 34.5% in assay [16]; 37% in assay [17]; 74.3% in [18]. In addition, the growth in assay [19] is 53.9%; in assay [20], 21.1%.
